Screens: PubChem, National Center for Advancing Translational Sciences (NCATS)
In the library only some 12% were active in any assay of this set; here they are far more common.
HCV inhibitor – inhibitors of hepatitis C virus infection; Huh7.5.1 HCVcc-Cre infection, luciferase reporter, 44 h; Potency, µM (top dose mostly 41.8 µM), usual class: inhibitors; 3.4% of 340,000 active; AID 651820
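Compounds are dispensed onto cells plated 4 h earlier at 1,000 per well, with HCVcc-Cre virus (about 0.5 moi) added next. Following 44 h of culture, luminescent signal is measured for 15 sec after 15 min with substrate at room temperature.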
NS1 inh – inhibitors of influenza NS1 protein function; 0.4% of 270,000 active; Potency, µM (doses to about 46.1 µM); AID 2326; calls by dose curve; further: actives are rising curves; nearly all actives have a fitted effect of over 50% in size
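Growth recovery, yeast-based: influenza A NS1 expressed in S. cerevisiae causes slow growth, and suppressors are detected by OD600. The parent strain without NS1 is used as positive control.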
Pf growth 96h – inhibits malaria parasite growth, 96 h | P. falciparum luciferase reporter growth, 96 h | 6.9% of 320,000 active | Potency, µM (doses to about 28.7 µM), usual class: inhibitors | AID 504834
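Compounds incubated with erythrocytes infected by luciferase-expressing P. falciparum (2% hematocrit, 0.05% parasitemia final) for 96 hours, 37 C in 5% CO2. Growth inhibition scored as decreased luciferase luminescence.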
AMA1 RON2 block – AMA1-RON2 (P. falciparum) interaction inhibition | Potency, µM (titrated, usually from 58.2 µM), hits mostly inhibitors | 0.2% of 360,000 active | AlphaScreen AMA1-biotinylated RON2 peptide binding; further: nearly all actives have a fitted effect of over 45% in size
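AMA1 (3D7) with his tag at 25 nM final met compounds first, then biotinylated RON2 peptide at 25 nM; detection used donor plus acceptor beads, 10 µg/mL apiece, read by AlphaScreen after 30 min at room temperature.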
Pf growth 48h – inhibits P. falciparum growth in the first generation, 48 h; P. falciparum luciferase growth in erythrocytes, 48 h; Potency, µM (highest dose often 28.7 µM), hits mostly inhibitors; 5.9% of 310,000 active; AID 504832
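Firefly luciferase activity from engineered P. falciparum reports growth; inhibitors lower the luminescent signal. Cultures contained 2% hematocrit erythrocytes at 0.1% final parasitemia.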
SARS PLpro yeast – inhibitors of SARS-CoV papain-like protease in yeast. S. cerevisiae expressing SARS-CoV PLpro, growth rescue. Potency, µM (top dose mostly 32.9 µM), usual class: activators. 0.19% of 330,000 active. AID 485353; calls by dose curve; further: nearly all actives have a fitted effect of over 55% in size
Hits are given with their value; – = inactive; ? = inconclusive; · = no result given; [ ] = another dose, or the depositor's remark. Unless noted, the call rests on the fitted dose curve; in most records, active means well fitted curve in the direction sought with a large enough effect; inconclusive means small, poorly fitted or top-dose-only effect, or another doubt; inactive means no such curve, though single readings can be large; an effect the other way counts as inactive or inconclusive.

SMILES | HCV inhibitor | NS1 inh | Pf growth 96h | AMA1 RON2 block | Pf growth 48h | SARS PLpro yeast
C[C@@H]1CN([C@@H](C)CO)C(=O)CCCn2nncc2CO[C@H]1CN(C)S(=O)(=O)c1cccs1 | · | · | · | – | · | ·
CC(C)CCN(Cc1ccco1)S(=O)(=O)c1csc(C(N)=O)c1 | – | – | – | – | – | –
Cc1cc[n+](C(C)C(=O)c2ccc(-c3ccccc3)cc2)cc1 (configuration not stated) | ? | · | – | – | 1.17µM | –
CCn1cc(C(=O)NCc2cccc(F)c2)c(=O)c2cc(F)c(N3CCN(C(=O)c4ccco4)CC3)cc21 | ? | – | 2.1µM | – | · | –
CCOC(=O)c1cccc(NC(=O)CSc2nnc(-c3ccncc3)n2CCCOC)c1 | – | – | ? | – | – | –
CN1C[C@@H]2[C@@H]3C(=O)N(C)C(=O)[C@@H]3[C@](C)(C1=O)N2C(=O)c1ccc(C(F)(F)F)cc1 | – | · | · | – | · | ·
O=C(O)C1CC2(C1)CC(C(=O)O)C2 (configuration not stated) | · | – | · | · | · | ·
CCN(CC)c1ccc(N=Cc2c(O)n(Cc3ccco3)c(=O)[nH]c2=O)cc1 | – | – | ? | – | 12µM | –
CN1CCN(S(=O)(=O)c2ccc(Nc3ccc(F)cc3)c([N+](=O)[O-])c2)CC1 | –[8.37 µM] | · | – | – | – | –
CSCC[C@H](NC(=O)OC(C)(C)C)C(=O)N1CCC(C(=O)N[C@@H](C)C(=O)NC(C)c2ccccc2)CC1 (some centres not stated) | – | – | – | – | ? | –
O=C1c2ccccc2C(Nc2ccc3c(c2)OCO3)N1Cc1ccco1 (configuration not stated) | – | – | ? | – | – | –
Cc1cc(C)nc(Nc2ccc(N3CCCC3)cc2)n1 | – | – | · | 31.6µM | ? | –
Cc1nc2cc(NC(=O)c3ccc(S(=O)(=O)N(C)c4ccccc4)cc3)ccc2o1 | 6.31µM | – | ? | – | ? | –
COc1ccc2c(Cl)cc(NC(=S)Nc3ccccc3)nc2c1 | · | – | · | · | · | ·
Cc1ccc(SCCC(=O)N/N=C/c2ccccc2O)cc1 | ? | – | ? | – | 15µM | ?
Cc1ccc(CNC(=O)c2ccc(N3CCC4(CC3)CC(c3cccc(Br)c3)=NO4)c(N)c2)cc1 | ? | · | ? | – | ? | –
S=C(N/N=C/c1ccco1)NC1CC2CCC1C2 (configuration not stated) | ? | – | 5.22µM | – | · | –
COCCNC(=O)C1CCCN(C(=O)c2cccnc2Oc2ccccc2)CC1 (configuration not stated) | · | · | · | – | · | ·
COc1ccc(S(=O)(=O)N(CCc2ccccc2)CC(N)=O)cc1 | – | – | ? | – | – | –
O=C(O)c1cccc(S(=O)(=O)Nc2ccc3c(c2)CCC3)c1 | – | – | 4.1µM | – | – | –
CC1=C(C(=O)Nc2ccccc2C)C(c2ccccc2)NC(=O)N1 (configuration not stated) | – | – | – | – | · | –
O=C(Cc1c(F)cccc1Cl)OCC(=O)N1CCN(c2ccccc2)CC1 | – | · | · | – | · | –
CCC(=O)N1CCN(c2ccccc2NC(=O)Cc2ccccc2)CC1 | ? | – | – | – | 10µM | –
Cc1cc(C2(c3cc(C)c(O)c(C(=O)O)c3)OS(=O)(=O)c3ccccc32)cc(C(=O)O)c1O | · | – | · | · | · | ·
O=C(CCl)N1N=C(c2ccco2)CC1c1ccco1 (configuration not stated) | 11µM | – | 13µM | – | 13µM | –
SMILES | HCV inhibitor | NS1 inh | Pf growth 96h | AMA1 RON2 block | Pf growth 48h | SARS PLpro yeast
CCS(=O)(=O)N1CCCC(C(=O)NCCCN2CCCC2=O)C1 (configuration not stated) | – | – | 10µM | – | – | –
CCc1ccc(C(O)c2ncc(-c3ccc(C)cc3)[nH]2)cc1 (configuration not stated) | · | · | · | – | · | ·
c1ccc(OCc2noc(CN3CCC(C4CCCCC4)C3)n2)cc1 (configuration not stated) | – | – | – | – | ? | –
O=C(Nc1ccc(F)cc1Cl)c1ccc2c(=O)n3c(nc2c1)CCCCC3 | – | – | 3.7µM | – | – | –
COc1cc(/C=N/NC(=S)NC2CC3CC2C2C=CCC32)ccc1O (configuration not stated) | ? | – | ? | – | 8.28µM | –
CCOC(=O)Cn1nc(C)c(NC(=O)COc2ccccc2[N+](=O)[O-])c1C | – | · | – | – | – | –
CC(=O)Nc1ccc(S(=O)(=O)NCC2CCC(C(=O)NCCCN3CCCC3=O)CC2)cc1 (configuration not stated) | – | – | ? | – | – | –
CC(C)n1c(SCC(=O)c2ccc3c(c2)OCCO3)nc2c1c(=O)n(C)c(=O)n2C | 13µM | – | – | – | – | –
CCOC(=O)[C@H]1[C@H]2COc3cc(OC)ccc3[C@@H]2N2C(=O)c3cc(OC)c(OC)cc3NC(=O)[C@@]12C | – | · | ? | – | ? | –
CC(C)(C)c1ccc(/C=C2\SC(=O)N(CCNC(=O)c3cccc(S(=O)(=O)N4CCOCC4)c3)C2=O)cc1 | ? | – | – | – | – | –
O=C(NCC1CCCN1S(=O)(=O)c1ccccc1)c1cccc(Cl)c1 (configuration not stated) | ? | · | ? | – | ? | –
CC(C)OCCCNC(=O)c1ccc2c(c1)NC(=O)c1ccccc1S2 | ? | – | – | – | 3.7µM | –
CCOC(=O)c1oc2ccccc2c1CN1CCN(C)CC1 | – | – | 13.1µM | – | – | –
O=C(Nc1ccc(C(F)(F)F)cc1)C1=NN(C2CCS(=O)(=O)C2)C(=O)CC1 (configuration not stated) | – | · | ? | – | ? | –[6.58 µM]
O=C(c1cccc(C(F)(F)F)c1)N1CCOc2ccccc21 | – | – | – | – | 13µM | –
COc1ccc(CCNc2c3ccccc3nc3ccccc23)cc1OC | ? | – | 1.9µM | – | 1.5µM | –
CCOC(=O)C1=CCN(S(=O)(=O)c2ccccc2F)C1c1ccc(Cl)c(Cl)c1 (configuration not stated) | · | · | · | – | · | ·
CCCNC(=O)c1ccc(N2CCC3(CC2)CC(c2cccc(Br)c2)=NO3)c(NC(=O)c2ccccc2)c1 | – | · | 12µM | – | 9.3µM | –
C#CCOCCOCCOCCNc1nc(N2CCN(C(=O)CCCCCCCCCCNC(=O)[C@H](CCCCN)n3cc(CCO)nn3)CC2)nc(N2CCN(C(=O)CCCCCCCCCCNC(=O)[C@H](CCCCN)n3cc(CCO)nn3)CC2)n1 | – | · | 7.38µM | – | 4.15µM | –
Cc1cc(C)n(C(C)CC(=O)Nc2ccc3c(c2)OCO3)n1 (configuration not stated) | – | – | – | – | – | –
COc1ccc(CCNc2nc(N3CCCCC3)nc(N3CCCCC3)n2)cc1OC | 22µM | –[9.22 µM] | – | – | 13µM | –
COc1cc2c(cc1OC)CN(C(=O)c1cccs1)CC2 | – | – | – | – | 0.657µM | –
CC(=O)Nc1ccc(NC(=O)C(=O)NCC(c2ccco2)N2CCc3ccccc32)cc1 (configuration not stated) | – | · | 10µM | – | 13µM | –
Oc1ccccc1/C=N/NC(=S)NC1CC2CCC1C2 (configuration not stated) | ? | – | 1.31µM | – | 3.7µM | –
COc1ccccc1N(C)S(=O)(=O)c1ccc(C)c(C(=O)NCc2ccccn2)c1 | – | · | ? | – | 10.4µM | –
CCc1nc(N2CCN(C(C)=O)CC2)c(C#N)c2c1COC(C)(C)C2 | – | – | ? | – | – | –
Cc1ccc(Cl)cc1N1CCN(CC(=O)Nc2ccc(CN3CCCCC3)cc2)CC1 | 8.9µM | – | ? | – | ? | –
O=C1c2ccccc2C(Nc2cccnc2)N1Cc1ccc2c(c1)OCO2 (configuration not stated) | – | – | 1.47µM | – | – | –
CC(C)C[C@H](NC(=O)c1[nH]cnc1C(=O)N[C@H](C)c1ccccc1)C(=O)OC(C)(C)C | – | – | ? | – | ? | –
